Source: PubChem (several laboratories)
Shown are actives, neighbours in structure and some others; about 3.4% of the full set was active somewhere.
ERb coact inh: ER-beta (human) coactivator binding inhibition. 86,000 tested, 1.3% active. TR-FRET ER-beta LBD / SRC1-Cy5 peptide binding; receptor agonist-loaded with 1 µM estradiol. inhibition, % at 25.6 µM. Q92731. AID 633;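 active = compounds whose percent inhibition of the receptor-coactivator binding signal exceeds about 50% in the single-dose screen, limit read from the data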;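 note: 0% = receptor plus peptide wells without compound and 100% = peptide-only wells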
Target sequence (Q92731 whole entry, looked up, the tested form may be a part): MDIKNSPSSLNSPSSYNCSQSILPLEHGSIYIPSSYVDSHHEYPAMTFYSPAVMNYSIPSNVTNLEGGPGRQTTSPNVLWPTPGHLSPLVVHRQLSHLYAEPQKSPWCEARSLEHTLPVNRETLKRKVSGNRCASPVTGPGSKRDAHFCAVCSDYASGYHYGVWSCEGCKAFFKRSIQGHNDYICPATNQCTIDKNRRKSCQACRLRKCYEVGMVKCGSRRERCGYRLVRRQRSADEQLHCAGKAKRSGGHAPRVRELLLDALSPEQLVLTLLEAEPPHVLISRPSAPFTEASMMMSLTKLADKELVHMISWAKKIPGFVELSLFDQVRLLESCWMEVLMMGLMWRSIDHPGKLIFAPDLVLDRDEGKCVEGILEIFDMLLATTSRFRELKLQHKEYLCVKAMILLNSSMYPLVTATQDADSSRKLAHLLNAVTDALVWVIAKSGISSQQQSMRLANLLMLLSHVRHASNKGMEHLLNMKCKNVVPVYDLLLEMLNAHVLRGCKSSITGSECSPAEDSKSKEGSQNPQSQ
ERa coact pot: enhances coactivator binding to human estrogen receptor alpha | P03372 | TR-FRET ERalpha-LBD/SRC-Cy5 coactivator binding, 2 h; 100 = basal binding, no effect | AID 639 | 86,000 tested, 1.3% active | coactivator binding (% of control), % at 25.6 µM; in the data active = activity above about 200%;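 note: binding measured in presence of low estradiol as agonist stimulus; 0% = peptide alone without receptor and 100% = receptor with peptide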
ERa coact inh: blocks coactivator binding to human estrogen receptor alpha; P03372; TR-FRET ER-alpha LBD / SRC-1 peptide, estradiol-bound; inhibition, % at 25.6 µM; 86,000 tested, 1.7% active; AID 629; in the data active = inhibition above about 50%;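 note: 0% = receptor plus peptide control and 100% = peptide only without receptor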
PTPN22 act: increases human PTPN22 phosphatase activity. recombinant LYP, DiFMUP fluorescence; 0 = plate median, 100 = signal doubled. Q9Y2R2. 96,000 tested, 0.11% active. activation, % at 2 µM;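 active = activation at 2 µM above a set limit, the mean plus 5 SD, cut at about 37% in these data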
FAK inh: FAK (human) kinase inhibition; biochemical FAK kinase activity assay; inhibition, %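 (tested at 7 µM)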; 97,000 tested, 0.84% active; in the data active = inhibition above about 19%;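 note: 0% = DMSO and 100% = reference compound high control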
PTPN22 inh 2: blocks human PTPN22 phosphatase activity; 96,000 tested, 0.21% active; recombinant LYP catalytic domain, DiFMUP fluorescence; AID 640; inhibition, % at 2 µM;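 active = inhibition at 2 µM at or above a set limit, the screen mean plus 3 SD, cut at about 24% in these data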;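 note: 0% = DMSO with enzyme and 100% = enzyme fully blocked by orthovanadate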
Active calls of the source: *; x = no result shown; [ ] = another dose, or the depositor's remark.

SMILES | ERb coact inh | ERa coact pot | ERa coact inh | PTPN22 act | FAK inh | PTPN22 inh 2
Cc1nc2ccccc2c(=O)n1/N=C/c1ccc(N(C)C)cc1 | 4 | 94 | -3 | -1 | 1 | -2
O=c1[nH]c2cc3c(cc2cc1C(c1nnnn1Cc1ccccc1)N1CCCCCC1)OCCO3 (configuration not stated) | 44 | 246*[fluorescence artefact?] | 31 | 8 | 3 | -6
COc1ccc(N2CCN(C(=O)CCCn3c(=O)[nH]c4ccsc4c3=O)CC2)cc1 | 75* | 104 | -4 | 4 | 3 | -8
CCCCn1c(-c2ccccc2)cnc1SCC(=O)NCCc1ccc(OC)c(OC)c1 | x | x | x | x | 0 | x
CCOc1ccccc1NC(=O)N1CCC(NC(=O)c2ccccc2C)CC1 | 32 | 63 | 17 | 2 | 2 | -3
Cc1onc(-c2c(Cl)cccc2Cl)c1C(=O)NCc1ccco1 | -9 | 117 | -3 | 11 | -3 | -11
O=c1c2ccccc2nc2n1CCC2 | x | x | x | 1 | -1 | -4
CCOC(=O)N1CCN(c2c(-c3ccccc3)c3cc(Cl)ccc3[nH]c2=O)CC1 | x | x | x | -2 | 1 | 6
Cc1ccc(C)c(NC(=S)NC(NC(=O)Cc2cccc3ccccc23)C(Cl)(Cl)Cl)c1 (configuration not stated) | 69* | 59 | 68*[fluorescence artefact?] | -11 | 0 | 13
Cc1nn2c(-c3cccc(NC(=O)CSc4nc5ccccc5o4)c3)nnc2c2ccccc12 | 55* | 200 | 69*[fluorescence artefact?] | -11 | 2 | 4
Cc1cc(=O)oc2cc(OCC3CC(c4ccc(N(C)C)cc4)=NO3)ccc12 (configuration not stated) | 27 | 153 | 51*[fluorescence artefact?] | -3 | 9 | 0
N#CC(C(=O)NCCc1ccccc1)c1nc2ccccc2nc1N1CCOCC1 (configuration not stated) | 31 | 168 | 75*[fluorescence artefact?] | -8 | -2 | 6
COc1cc(NC(=O)c2cccs2)c(C(=O)OCC(=O)NCc2ccco2)cc1OC | 42 | 89 | 79* | x | x | x
CCOc1cccc2cc(-c3cn4cc(C)ccc4n3)c(=O)oc12 | 50* | 126 | 81* | 3 | 3 | -5
Cn1c(Cn2c(=O)sc3ccccc32)nnc1SCC(=O)NCCc1ccccc1 | -9 | 126 | -5 | x | x | x
CN(C)c1ccc(-c2nn3c(-c4ccc(Cl)cc4Cl)nnc3s2)cc1 | 64*[fluorescence artefact?] | 51 | 85*[fluorescence artefact?] | x | x | x
Cc1ccc(S(=O)(=O)NCCn2c(C)cc3ccccc32)cc1 | -7 | 376* | -14 | 0 | -6 | -3
COc1ccc2cc(CN(CC3COCCO3)S(=O)(=O)c3ccc(Cl)cc3)c(=O)[nH]c2c1 (configuration not stated) | 11 | 234*[fluorescence artefact?] | 29 | -5 | -15 | 5
Cc1nc(SCn2nnc3ccccc3c2=O)c2c(C)c(C)sc2n1 | 29 | 98 | 64*[fluorescence artefact?] | x | x | x
COc1ccc2oc(=O)c(C(=O)Oc3ccc(NC(C)=O)cc3)cc2c1 | x | x | x | -3 | 6 | 6
CCOc1ccccc1NC(=O)Cn1nnc(-c2ccc(OCC)c(OCC)c2)n1 | 27 | 107 | 53*[fluorescence artefact?] | 1 | -1 | -5
O=[N+]([O-])c1ccc(N2CCN(S(=O)(=O)c3ccc(Cl)cc3)CC2)cc1NCc1cccnc1 | x | x | x | -20 | 2 | 24*
O=C(COc1ccc2c(c1)OCO2)Nc1ccc2c(c1)oc1ccccc12 | 25 | 50 | 51*[fluorescence artefact?] | -14 | 1 | 13
Cc1onc(-c2ccccc2)c1C(=O)Nc1nc(-c2cc(F)ccc2F)cs1 | 19 | 208*[fluorescence artefact?] | 6 | -2 | -21 | 1
COC(=O)c1cc2sc(Cl)cc2n1CC(=O)NCCC(C)C | 0 | 226*[fluorescence artefact?] | -4 | 4 | -2 | -2
SMILES | ERb coact inh | ERa coact pot | ERa coact inh | PTPN22 act | FAK inh | PTPN22 inh 2
CN1/C(=C\C(=O)COC(=O)Cn2nnc(-c3ccccc3)n2)C(C)(C)c2ccccc21 | -3 | 292* | -3 | -7 | -1 | 6
COc1ccc(S(=O)(=O)N(CC(=O)NCC2CCCO2)c2ccc(F)cc2)cc1OC (configuration not stated) | 0 | 109 | 0 | 24 | -4 | -20
COc1cc(OC)c(OC)cc1/C=N/NC(=S)NCC1CCCO1 (configuration not stated) | x | x | x | -2 | -3 | 1
Clc1ccc(-c2nnc3sc(-c4ccc(Br)o4)nn23)c(Cl)c1 | x | x | x | -9 | -2 | 9
CCN(CC)c1ccc(/C=c2/sc3nnc(-c4ccccc4C)n3c2=O)cc1 | 28 | 413*[fluorescence artefact?] | 41 | -7 | 1 | 10
COc1cc2cc(C(c3nnnn3C3CCCC3)N3CCc4ccccc43)c(=O)[nH]c2cc1OC (configuration not stated) | 33 | 216*[fluorescence artefact?] | 50* | -7 | -1 | 6
COc1ccc(Oc2ncnc3c2oc2ccc(Br)cc23)cc1 | 30 | 416* | 43 | x | x | x
Cc1ccc(C=Nc2ccc(N(C)C)cc2)o1 | 89*[fluorescence artefact?] | 114 | 25 | -1 | 7 | 0
Cc1nn(C(C)C(=O)N2CCc3ccccc32)c(C)c1[N+](=O)[O-] (configuration not stated) | x | x | x | 7 | 2 | -5
CC(=O)NCCOC(=O)Nc1ccncc1 | 2 | 78 | 55* | -1 | -1 | -1
Nc1nnc(SCC(=O)Nc2ccc(S(=O)(=O)N3CCOCC3)cc2)s1 | x | x | x | -27 | -1 | 26*
Cc1cccc(-c2nnc(SCC#N)n2-c2cccc(Cl)c2)c1 | -8 | 131 | 5 | 2 | -2 | 4
Cc1sc2ncnc(SCC(=O)NCC(C)C)c2c1C | x | x | x | -5 | 1 | 8
O=c1c2ccccc2nnn1CSc1ncnc2ccccc12 | x | x | x | -7 | 9 | 5
CCN1C(=O)/C(=C2/Sc3ccc(OC)cc3N2C)SC1=Nc1cccc(O)c1 | 64* | 152 | 66* | 6 | 3 | -6
Cc1ccc(-c2nn3c(-c4ccco4)nnc3c3ccccc23)cc1S(=O)(=O)NCC1CCCO1 (configuration not stated) | 30 | 218* | 55*[fluorescence artefact?] | -5 | 7 | 5
COc1ccc2cc(CN(CC3COCCO3)S(=O)(=O)c3c(C)cc(C)cc3C)c(=O)[nH]c2c1 (configuration not stated) | x | x | x | -5 | -2 | 2
CSc1nc2sc3c(c2c(=O)n1C)CCCC3 | 1 | 100 | 4 | x | x | x
O=C(CSc1nnc(-c2ccco2)n1-c1ccccc1)N1CCc2ccccc21 | -1 | 125 | 1 | 5 | 0 | -2
CCn1c2ccccc2c2nnc(SCc3cc(=O)n4ccsc4n3)nc21 | 30 | 123 | 1 | x | x | x
Cc1cc(S(=O)(=O)N2CCCCCC2)c(Cl)cc1Cl | 3 | 127 | -2 | -4 | 0 | 6
Clc1ccc(-c2ccc(/C=N/Nc3cc(N4CCOCC4)nc(N4CCOCC4)n3)o2)cc1 | -12 | 93 | -13 | 5 | 1 | -5
